Measured values: PubChem BioAssay (EPA / NIEHS)
Where “and” joins values, the source holds several entries; their conditions need not be identical. Equal values may be shown once. Where a structure was tested more than once in an assay, its records may differ in their call. Calls of active or inactive are those of the source. The calls were made as follows: active = hit-call score of the fitted dose curve at least 0.9, where 1 is the maximum; inactive = score below 0.9.

Assays:
[1] = read-out: Matrix Metallopeptidase 3 (MMP3), MMP3 (gene 4314); assay: BSK_BF4T_MMP3: BioMAP Diversity Plus: BF4T Assay for Matrix Metallopeptidase 3 (MMP3) Biomarker Activity (AID 2284271); conditions: primary human bronchial epithelial cells with fibroblasts
Summary of the method: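 Co-culture of human bronchial epithelial cells and dermal fibroblasts dosed 24 h; MMP-3 measured by ELISA, positive-direction fit versus DMSO. Cytotoxicity tracked by SRB total-protein staining (560 nm) in parallel cultures.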

[2] = read-out: Tissue plasminogen activator (tPA), PLAT (gene 5327); assay: BSK_BF4T_tPA: BioMAP Diversity Plus: BF4T Assay for Tissue plasminogen activator (tPA) Biomarker Activity (AID 2284272); conditions: primary human bronchial epithelial cells with fibroblasts
Summary of the method: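 tPA level quantified by ELISA at 24 h post-treatment in bronchial epithelial/dermal fibroblast co-cultures, gain of signal scored against DMSO baseline. Parallel cultures stained with 0.1% SRB (560 nm) to flag overt cytotoxicity.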

[3] = read-out: Plasminogen Activator Inhibitor-1 (PAI1), SERPINE1 (gene 5054); assay: BSK_BF4T_PAI1: BioMAP Diversity Plus: BF4T Assay for Plasminogen Activator Inhibitor-1 (PAI1) Biomarker Activity (AID 2284273); conditions: primary human bronchial epithelial cells with fibroblasts
Summary of the method: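 Co-culture of human bronchial epithelial cells and dermal fibroblasts exposed to compound for 24 h. PAI-1 measured by ELISA; activity fitted in positive direction versus DMSO. Parallel SRB staining assessed overt cytotoxicity.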

[4] = BSK_BF4T_SRB: Viability Assessment in the BioMAP Diversity Plus: BF4T Assay (AID 2284274); conditions: primary human bronchial epithelial cells with fibroblasts
Summary of the method: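 Co-culture of human bronchial epithelial cells and dermal fibroblasts (BioMAP BF4T) exposed 24 h. Total protein by sulforhodamine B staining (0.1% SRB after 10% TCA fixation, 560 nm) in parallel cultures; fitted vs DMSO.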

[5] = read-out: urokinase Plasminogen Activator (uPA), PLAU (gene 5328); assay: BSK_BF4T_uPA: BioMAP Diversity Plus: BF4T Assay for urokinase Plasminogen Activator (uPA) Biomarker Activity (AID 2284275); conditions: primary human bronchial epithelial cells with fibroblasts
Summary of the method: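 Co-culture of human bronchial epithelial cells and dermal fibroblasts; uPA quantified by ELISA 24 hours after dosing, fitted relative to DMSO. Parallel SRB total-protein staining assessed overt cytotoxicity.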

[6] = read-out: Matrix Metallopeptidase 9 (MMP9), MMP9 (gene 4318); assay: BSK_BF4T_MMP9: BioMAP Diversity Plus: BF4T Assay for Matrix Metallopeptidase 9 (MMP9) Biomarker Activity (AID 2284276); conditions: primary human bronchial epithelial cells with fibroblasts
Summary of the method: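 Co-culture of human bronchial epithelial cells and dermal fibroblasts dosed for 24 h; MMP-9 quantified by ELISA and fitted upward versus DMSO. Cytotoxicity monitored in parallel cultures by SRB total-protein staining at the biomarker time point.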

[7] = read-out: Interleukin-8 (IL8), CXCL8 (gene 3576); assay: BSK_IMphg_IL8: BioMAP Diversity Plus: IMphg Assay for Interleukin-8 (IL8) Biomarker Activity (AID 2284277); conditions: primary human endothelial cells with macrophages
Summary of the method: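 Co-culture of human venular endothelial cells and macrophages exposed to chemicals for 24 h; IL-8 quantified by ELISA and compared against the DMSO baseline, with SRB total-protein staining in parallel cultures for cytotoxicity.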

[8] = read-out: Intercellular Adhesion Molecule 1 (ICAM1), ICAM1 (gene 3383); assay: BSK_BE3C_ICAM1: BioMAP Diversity Plus: BE3C Assay for Intercellular Adhesion Molecule 1 (ICAM1) Biomarker Activity (AID 2284278); conditions: primary human bronchial epithelial cells
Summary of the method: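 Primary human bronchial epithelial cells in BE3C system, 24 h after chemical dosing; cell-surface ICAM-1 measured by ELISA relative to DMSO. Parallel SRB staining (0.1% SRB after 10% TCA fixation, read at 560 nm) assessed cytotoxicity.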

[9] = read-out: Interferon-inducible T-cell alpha chemoattractant (ITAC), CXCL11 (gene 6373); assay: BSK_BE3C_ITAC: BioMAP Diversity Plus: BE3C Assay for Interferon-inducible T-cell alpha chemoattractant (ITAC) Biomarker Activity (AID 2284279); conditions: primary human bronchial epithelial cells
Summary of the method: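 Steps: dose human bronchial epithelial cells with chemical; incubate 24 h; measure I-TAC by ELISA; fit endpoint in positive direction against DMSO control. Cytotoxicity was checked in parallel cultures by SRB staining at harvest.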

[10] = read-out: Interleukin-8 (IL8), CXCL8 (gene 3576); assay: BSK_BE3C_IL8: BioMAP Diversity Plus: BE3C Assay for Interleukin-8 (IL8) Biomarker Activity (AID 2284280); conditions: primary human bronchial epithelial cells
Summary of the method: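 IL-8 signal gain, normalised to DMSO vehicle, was scored after a 24 h chemical exposure of primary human bronchial epithelial cells, with detection by ELISA.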

[11] = read-out: Epidermal growth factor receptor (EGFR), EGFR (gene 1956); assay: BSK_BE3C_EGFR: BioMAP Diversity Plus: BE3C Assay for Epidermal growth factor receptor (EGFR) Biomarker Activity (AID 2284281); conditions: primary human bronchial epithelial cells
Summary of the method: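 Compound is added to human bronchial epithelial cells, cells incubate 24 h, then EGFR is detected by ELISA. Values reflect positive-direction fitting relative to DMSO.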

KRT18 (gene 3875) = assay: BSK_BE3C_Keratin818: BioMAP Diversity Plus: BE3C Assay for Keratin 818 Biomarker Activity (AID 2284282); conditions: primary human bronchial epithelial cells
Summary of the method: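 Primary human bronchial epithelial cells treated 24 h; Keratin 8/18 quantified by ELISA, fit relative to DMSO. Cytotoxicity tracked in parallel cultures by sulforhodamine B total-protein staining.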

[12] = read-out: Matrix Metallopeptidase 9 (MMP9), MMP9 (gene 4318); assay: BSK_BE3C_MMP9: BioMAP Diversity Plus: BE3C Assay for Matrix Metallopeptidase 9 (MMP9) Biomarker Activity (AID 2284283); conditions: primary human bronchial epithelial cells
Summary of the method: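 Endpoint is the ELISA MMP-9 signal in human primary bronchial epithelial cultures taken 24 h after chemical dosing. DMSO serves as negative control and baseline, with gain-of-signal fitting.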

[13] = read-out: Plasminogen activator inhibitor-1 (PAI1), SERPINE1 (gene 5054); assay: BSK_CASM3C_PAI1: BioMAP Diversity Plus: CASM3C Assay for Plasminogen activator inhibitor-1 (PAI1) Biomarker Activity (AID 2284284); conditions: primary human coronary artery smooth muscle cells;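 also: PAI-1 protein level measured by ELISA 24 h after dosing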
[14] = read-out: Monocyte Chemoattractant Protein-1 (MCP1), CCL2 (gene 6347); assay: BSK_hDFCGF_MCP1: BioMAP Diversity Plus: hDFCGF Assay for Monocyte Chemoattractant Protein-1 (MCP1) Biomarker Activity (AID 2284285); conditions: primary human foreskin fibroblasts
Summary of the method: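 Human foreskin fibroblasts (hDFCGF system) were exposed to compound and secreted MCP-1 was measured by ELISA after 24 hours. Activity was fitted relative to DMSO. Cytotoxicity was checked by SRB total-protein staining in parallel cultures.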

[15] = read-out: Vascular cell adhesion molecule 1 (VCAM1), VCAM1 (gene 7412); assay: BSK_IMphg_VCAM1: BioMAP Diversity Plus: IMphg Assay for Vascular cell adhesion molecule 1 (VCAM1) Biomarker Activity (AID 2284286); conditions: primary human endothelial cells with macrophages
Summary of the method: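 Human venular endothelial cells co-cultured with macrophages; VCAM-1 quantified by ELISA 24 h after dosing, fitted in the positive direction against DMSO. Cytotoxicity was checked in parallel cultures by SRB total-protein staining (0.1% SRB after 10% TCA fixation, 560 nm).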

[16] = read-out: Intercellular Adhesion Molecule 1 (ICAM1), ICAM1 (gene 3383); assay: BSK_hDFCGF_ICAM1: BioMAP Diversity Plus: hDFCGF Assay for Intercellular Adhesion Molecule 1 (ICAM1) Biomarker Activity (AID 2284287); conditions: primary human foreskin fibroblasts
Summary of the method: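 Primary human foreskin fibroblasts (hDFCGF system) dosed with chemical; ICAM-1 quantified by ELISA at 24 h relative to DMSO. Parallel SRB total-protein staining to assess overt cytotoxicity.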

CD40, CD40 (gene 958) = assay: BSK_IMphg_CD40: BioMAP Diversity Plus: IMphg Assay for CD40 Biomarker Activity (AID 2284288); conditions: primary human endothelial cells with macrophages
Summary of the method: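 Venular endothelial cells co-cultured with macrophages (human primary), CD40 measured by ELISA 24 h after dosing. Positive-direction fit vs DMSO baseline; cytotoxicity tracked by SRB total-protein staining in parallel cultures.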

[17] = read-out: TIMP metallopeptidase inhibitor 2 (TIMP2), TIMP2 (gene 7077); assay: BSK_hDFCGF_TIMP2: BioMAP Diversity Plus: hDFCGF Assay for TIMP metallopeptidase inhibitor 2 (TIMP2) Biomarker Activity (AID 2284289); conditions: primary human foreskin fibroblasts
Summary of the method: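 Primary human foreskin fibroblasts in the hDFCGF system, dosed for 24 h; TIMP-2 level measured by ELISA, fitted in the positive direction against DMSO; cytotoxicity checked in parallel by sulforhodamine B total protein staining.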

[18] = read-out: Interleukin-1 alpha (IL1a), IL1A (gene 3552); assay: BSK_IMphg_IL1a: BioMAP Diversity Plus: IMphg Assay for Interleukin-1 alpha (IL1a) Biomarker Activity (AID 2284290); conditions: primary human endothelial cells with macrophages
Summary of the method: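 Human venular endothelial cells co-cultured with macrophages, IMphg system. IL-1α is measured by ELISA 24 h after dosing and fitted in the positive direction against DMSO. Cytotoxicity is assessed by SRB staining of parallel cultures.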

Measured: AC50

NCC(F)(F)C(F)(F)C(F)(F)C(F)(F)C(F)(F)C(F)(F)C(F)(F)F
inactive: [1] | [2] | [3] | [4] | [5] | [6] | [7] | [8] | [9] | [10] | [11] | KRT18 (gene 3875) | [12] | [13] | [14] | [15] | [16] | CD40, CD40 (gene 958) | [17] | [18]
active: CD40, CD40 (gene 958) 24 µM

FC(F)(I)C(F)(F)C(F)(F)C(F)(F)C(F)(F)C(F)(F)I
active: [1] 19.3 µM [middle of 4 runs] | [2] 7.56 µM [middle of 5 runs] | [3] 19.3 µM [middle of 5 runs] | [4] 21.9 µM [middle of 5 runs] | [5] 14.4 µM [middle of 5 runs] | [6] 18.9 µM [middle of 5 runs] | [7] 47.1 µM [middle of 4 runs] | [8] 32.3 µM [middle of 5 runs] | [9] 20.4 µM [middle of 5 runs] | [10] 19.6 µM [middle of 5 runs] | [14] 5.13 µM [middle of 5 runs] | [15] 43.1 µM [middle of 5 runs] | [16] 5.98 µM [middle of 5 runs] | [17] 5.93 µM and 5.41 µM and 5.49 µM | [18] 30 µM and 22.7 µM and 39.1 µM
inactive: [1] | [7] | CD40, CD40 (gene 958) | [17] | [18]

OCCC(F)(F)C(F)(F)C(F)(F)C(F)(F)C(F)(F)C(F)(F)F
active: [14] 49.6 µM and 54.3 µM | [16] 44 µM and 54 µM | [17] 52.5 µM and 47 µM
inactive: [1] | [2] | [3] | [4] | [5] | [6] | [7] | [8] | [9] | [10] | [11] | KRT18 (gene 3875) | [12] | [13] | [15] | CD40, CD40 (gene 958) | [18]
